# PubChem BioAssay (Tox21)
# Results filed as inconclusive are left out. Where a call stands in place of a potency, no number is given. Activity calls are given as the source filed them. Calls come from the whole dose curve; as a rule, active = well fitted activation curve with a large enough effect in the signal ratio in the repeat runs (not every such curve was filed as active); inconclusive = weak or mixed curves, or effect the other way; inactive = no such curve, though single readings can be large or run the other way; the % refers to the signal ratio.
# Experiment: qHTS assay for small molecule agonists of the antioxidant response element (ARE) signaling pathway (AID 743202)
# Details: HepG2 ARE-bla reporter, beta-lactamase FRET, 16 h; series mostly up to 73.3 µM
# From the text: U.S. Tox21 Program National Center for Advancing Translational Sciences [NCATS] NIH Chemical Genomics Center [NCGC] U.S. Environmental Protection Agency [EPA] National Institutes of Environmental Health Sciences [NIEHS] National Toxicology Program [NTP] U.S. Food and Drug Administration [FDA] Tox21 Assay Overview: Oxidative stress has been implicated in the pathogenesis of a variety of diseases ranging from cancer to neurodegeneration. The antioxidant response element (ARE) signaling pathway plays an important role in the amelioration of oxidative stress. The CellSensor ARE-bla HepG2 cell line (Invitrogen) can be used for analyzing the Nrf2/antioxidant response signaling pathway. Nrf2 (NF-E2-related factor 2) and Nrf1 are transcription factors that bind to AREs and activate these genes. The CellSensor ARE-bla Hep G2 cell line contains a beta-lactamase reporter gene under control of the Antioxidant Response Element (ARE) stably integrated into HepG2 cells. The activation of the report gene under culture conditions can be detected by fluorescence intensity. This cell line has been used to screen the Tox21 10K compound library to identify agonists that induce oxidative stress.
# Tox21 Assay Protocol Summary: The ARE-bla cells were dispensed at 2,000 cells/5 ul/well in 1536-well black wall/clear bottom plates using a Multidrop dispenser. After the assay plates were incubated at a 37 C/5% CO2 incubator for 5 hours, 23 nL of compounds dissolved in DMSO, positive controls or DMSO only was transferred to the assay plate by a pin tool. The plates were incubated at 37 C for 16 hours. After 1 uL of LiveBLAzer B/G FRET substrate was added using a Flying Reagent Dispenser, the plates were incubated at room temperature for 2 hours, and fluorescence intensity was measured by an Envision plate reader.
# Potency is the fitted concentration of half-maximal effect.
row,SMILES,Potency
1,CC[N+](CC)(CCNC(=O)C(=O)NCC[N+](CC)(CC)Cc1ccccc1Cl)Cc1ccccc1Cl,inactive
2,CCCCCC#CC(=O)OC,inactive
3,CCCCCCC(C)(C)C(=O)O,inactive
4,O=C1C(=O)c2ccccc2C(O)=C1C1CCC(c2ccc(Cl)cc2)CC1 (stereo not given),6.68 µM (active)
5,CN1C(C(=O)Nc2ccccn2)=C(O)c2sccc2S1(=O)=O,inactive
6,Cc1ccccc1N=C(N)Nc1ccccc1C,inactive
7,CN1CC(=O)N2[C@H](c3ccc4c(c3)OCO4)c3[nH]c4ccccc4c3C[C@@H]2C1=O,inactive
8,Cc1cc(O)c(C)c(C)c1O,23.7 µM (active)
9,O=C1NCCN1CCO,inactive
10,NC(=O)c1ccncc1,inactive
11,O=C(O)c1ccc(OCCCOc2ccc(C(=O)O)cc2)cc1,inactive
12,CC(C)C=O,inactive
13,O=C(CCCN1CC=C(n2c(=O)[nH]c3ccccc32)CC1)c1ccc(F)cc1,inactive
14,COc1cc(N)c(Cl)cc1C(=O)NC1CCN(CCCOc2ccc(F)cc2)CC1OC (stereo not given),inactive
15,OC(CCN1CCCC1)(c1ccccc1)C1CCCCC1 (stereo not given),inactive
16,CCCCN(CCN(CCCC)C(=O)N1CCOCC1)C(=O)N1CCOCC1,inactive
17,CCCCN1CCCC1C(=O)Nc1c(C)cc(C)cc1C (stereo not given),inactive
18,CN1CCCN=C1COC(=O)C(O)(c1ccccc1)C1CCCCC1 (stereo not given),inactive
19,CS(=O)(=O)c1ccc(-c2cn3ccccc3n2)cc1,inactive
20,CC(=O)c1ccc([N+](=O)[O-])cc1,inactive

row,SMILES,Potency
1,CN(C)CCN1C(=O)c2ccccc2N(C)c2ccccc21,inactive
2,O=C(O)CCC(=O)C(=O)O,inactive
3,Nc1cccc2c1CN(C1CCC(=O)NC1=O)C2=O (stereo not given),inactive
4,O=C1c2ccccc2C(=O)C1c1nc2ccccc2c(Br)c1O,1.54 µM (active)
5,CC(C)(C)CC(=O)OCC(=O)[C@@]1(O)CC[C@H]2[C@@H]3CCC4=CC(=O)C=C[C@]4(C)[C@H]3[C@@H](O)C[C@@]21C,inactive
6,Cc1ccc(OC(=O)c2ccccc2O)cc1,inactive
7,NC1[C@H]2CN(c3nc4c(cc3F)c(=O)c(C(=O)O)cn4-c3ccc(F)cc3F)C[C@@H]12 (stereo not given in full),8.41 µM (active)
8,CCC(=O)C1CC(C(C)C)CC=C1C (stereo not given),inactive
9,CN1C(=O)OC(C)(C)C1=O,inactive
10,CC(C)=CCC1C(=O)N(c2ccccc2)N(c2ccccc2)C1=O,1.88 µM (active)
11,CCOC(=O)c1ccc(OCCN2C[C@H](O)[C@@H](O)[C@H](O)[C@H]2CO)cc1,inactive
12,CCN(CC)CCNC(=O)COc1ccc(OC)cc1,inactive
13,Cc1ccc(Cl)c(Nc2ccccc2C(=O)O)c1Cl,inactive
14,CCCCCCCC/C=C\CCCCCCCCCCCC(=O)O,inactive
15,CCc1ccccc1,inactive
16,CC(=O)OCC[N+](C)(C)C,inactive
17,NCCNCCO,inactive
18,CC1=C(CC=O)C(C)(C)CCC1,inactive
19,CCOC(=O)[C@H](CCc1ccccc1)N[C@@H](C)C(=O)N(CC(=O)O)C1Cc2ccccc2C1,inactive
20,C=C/C(C)=C/C/C=C(\C)CCC=C(C)C,54.5 µM (active)
